Measurements taken from PubChem BioAssay (NCATS).
Records with an inconclusive call do not appear. The source made the active and inactive calls. The call rests on the fitted dose curve; in most records, active means well fitted cell-killing curve with a large enough effect; inconclusive means small, poorly fitted or top-dose-only effect; inactive means no such curve, though single readings can be large or run the other way.

Experiment: qHTS of pediatric cancer cell lines to identify multiple opportunities for drug repurposing: Primary screen for Rh41 cells (AID 1347108); further: nearly all actives have a fitted effect of over 70% in size;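 on activity change, negative = cytotoxic: luminescence drop marks cytotoxic hits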
Details: Rh41 rhabdomyosarcoma viability, CellTiter-Glo luminescence, 48 h; series mostly up to 46 µM; activity change, negative = cytotoxic: at the top concentration
Description: Drug repurposing or repositioning has been offered as a strategy for drug development in oncology programs. This approach has special potential for childhood cancers and other rare or orphan diseases, where the expected return on new drug development has been a disincentive to pharmaceuticals. […] In this project we exploit the poly-pharmacology of drugs to discover new indications via phenotypic screening of a panel of 19 well-characterized cell lines derived from solid tumors seen in children and adolescents. The goal is to identify approved drugs with previously unrecognized anticancer properties that has the potential to reveal new mechanisms and biological processes involved in carcinogenesis or drug resistance. We employed a titration-based paradigm (quantitative high-throughput screening or qHTS), where all compounds were tested at multiple concentrations for their effect on cell viability. Concentration-response curves (CRCs) were derived directly from the primary screen, and both potency and efficacy values were used to identify compounds with robust bioactivity profiles. We screened the NIH Chemical Genomics Center (NCGC) Pharmaceutical Collection (NPC) and Mechanism Interrogation Plate (MIPE) small molecule collections of approved and investigational compounds against these cell lines; and measured metabolically active cells after 48 hours of compound treatment as a proxy for cell viability. […] Assay Submitter: Nathalia J. Martinez, National Center for Advancing Translational Sciences, National Institutes of Health, Rockville, MD, USA; email: natalia.martinez@nih.gov Shen, M et al. Quantitative high-throughput phenotypic screening of pediatric cancer cell lines identifies multiple opportunities for drug repurposing. Oncotarget 2017 Dec 19;9(4):4758-4772. PMID 29435139.
The cells were obtained from University of North Carolina (UNC), Pediatric Preclinical Testing Program (PPT), and Coriell Institute (CI). qHTS cell viability assay: Cells were assayed in growth media at a density of 500-1,000 cells/well. Five microliters of cells were dispensed into 1,536-well, white, solid-bottom, TC-treated plates (Greiner Bio One) using a multidrop dispenser and incubated at 37 degrees C, 5% CO2, under a humidified atmosphere for 5 hours. Twenty-three nanoliters of compounds and controls (neutral control DMSO or positive control bortezomib at final concentration of 2.3 µM) were subsequently transferred by Kalypsys pintool. For primary screens, the MIPE collection was tested at 11-point dilutions (final concentrations range from 0.78 nM to 46 µM) and the NPC collection at 8-point dilutions (final concentrations range from 0.59 nM to 46 µM). Compounds tested in follow-up screens were assayed at 11-point dilutions. Cells were incubated for 48 hours, followed by addition of 3 µL of CellTiter-Glo (Promega). After a 15 min incubation at room temperature, samples were analyzed for luminescence intensity using a ViewLux High-throughput CCD imager equipped with clear filters.
Potency means the concentration at half of the fitted maximal effect.

| SMILES | activity change, negative = cytotoxic | Potency |
| --- | --- | --- |
| CCC(=O)Nc1ccc(O)cc1 | 7.26% (inactive) |  |
| CN(C)CC[C@@H](c1ccc(Cl)cc1)c1ccccn1 | 7.42% (inactive) |  |
| NS(=O)(=O)c1cc2c(cc1Cl)NC(CSCc1ccccc1)=NS2(=O)=O | 8.33% (inactive) |  |
| NC(CSCC(=O)O)C(=O)O (stereo not given) | 26.8% (inactive) |  |
| C[C@@H]1C[C@H]2[C@@H]3C[C@H](F)C4=CC(=O)C=C[C@]4(C)[C@@]3(F)[C@@H](O)C[C@]2(C)[C@@]1(O)C(=O)CO | 14.1% (inactive) |  |
| CC1(C)S[C@@H]2[C@H](NC(=O)Cc3ccccc3)C(=O)N2[C@H]1C(=O)O (tested in a mixture with another compound) | 16.3% (inactive) |  |
| CNCCCC1c2ccccc2C=Cc2ccccc21 | 8.46% (inactive) |  |
| Nc1ccc(S(=O)(=O)Nc2ccccc2)cc1 | 23% (inactive) |  |
| CCN(CC)CCNC(=O)c1cc(Cl)c(N)cc1OC | 11.3% (inactive) |  |
| CN1CCC[C@@H]1Cc1c[nH]c2ccc(CCS(=O)(=O)c3ccccc3)cc12 | 27.6% (inactive) |  |
| O=C(O)c1ccccn1 | 11.9% (inactive) |  |
| NC(=O)c1ncn([C@@H]2O[C@H](CO)[C@@H](O)[C@H]2O)n1 | 8.94% (inactive) |  |
| C[C@H](NC(CCc1ccccc1)C(=O)O)C(=O)N1CCC[C@H]1C(=O)O (stereo not given in full) | 13.3% (inactive) |  |
| CCCCN(CCCC)CCCOC(=O)c1ccc(N)cc1 | 24.4% (inactive) |  |
| C/C(=C(\CCOP(=O)(O)O)SC(=O)c1ccccc1)N(C=O)Cc1cnc(C)nc1N | 27.9% [at 4.84 µM] (inactive) |  |
| CC(C)(C(=O)O)c1ccc(C(O)CCCN2CCC(C(O)(c3ccccc3)c3ccccc3)CC2)cc1 (stereo not given) | 17.8% (inactive) |  |
| Nc1ccc(S(=O)(=O)Nc2nccs2)cc1 | 27.4% (inactive) |  |
| [Cl][In]([Cl])[Cl] | 31.4% [at 92.7 µM] (inactive) |  |
| CN(C)CCN(Cc1ccccc1)c1ccccn1 | 7.41% (inactive) |  |
| O=C1N=C(O)CN1/N=C/c1ccc(-c2ccc([N+](=O)[O-])cc2)o1 | 29% (inactive) |  |

| SMILES | activity change, negative = cytotoxic | Potency |
| --- | --- | --- |
| CCN(CC)CCOC(=O)C1(C2CCCCC2)CCCCC1 | 9.35% (inactive) |  |
| C[C@@H](O)[C@H](N)C(=O)O | 10.6% [at 16.1 µM] (inactive) |  |
| Nc1ccc(S(=O)(=O)NC(=O)c2ccccc2)cc1 | 16.5% (inactive) |  |
| CC[C@H]1CN2CCc3cc(OC)c(OC)cc3[C@@H]2C[C@@H]1C[C@H]1NCCc2cc(OC)c(OC)cc21 |  | 3.76 µM (active) |
| Oc1cccc(O)c1 | 27.9% (inactive) |  |
| CN1[C@@H]2CC[C@H]1CC(OC(=O)C(O)c1ccccc1)C2 (stereo not given in full) | 15.7% (inactive) |  |
| NC(N)=NCCC[C@H](N)C(=O)O | 10.4% [at 4.84 µM] (inactive) |  |
| COc1ccc2cc1Oc1cc3c(cc1OC)CC[N+](C)(C)[C@H]3Cc1ccc(cc1)Oc1c(OC)c(OC)cc3c1[C@@H](C2)[N+](C)(C)CC3 | 25.8% (inactive) |  |
| CCCCC/C(C=O)=C\c1ccccc1 | 23.5% (inactive) |  |
| CC1(C)Oc2ccc(C#N)cc2[C@@H](N2CCCC2=O)[C@@H]1O | 14.7% (inactive) |  |
| Oc1ccc(C(O)CNCCCCCCNCC(O)c2ccc(O)c(O)c2)cc1O (stereo not given) | 10.3% (inactive) |  |
| CC(C)(C)C(=O)NCCCC(=O)O | 21.6% (inactive) |  |
| CC(=O)c1ccc2c(c1)N(CCCN(C)C)c1ccccc1S2 | -2.76% (inactive) |  |
| CCOc1nc2cccc(C(=O)O)c2n1Cc1ccc(-c2ccccc2-c2nn[nH]n2)cc1 | 5.17% (inactive) |  |
| CCOC(CN1CCN(CC(C)C(=O)c2ccccc2)CC1)c1ccccc1 (stereo not given) | 16.6% [at 16.1 µM] (inactive) |  |
| COc1cc2[nH]c(=O)[nH]c(=O)c2cc1OC | 23.3% (inactive) |  |
| CC1=C(CC(=O)O)c2cc(F)ccc2/C1=C\c1ccc(S(C)=O)cc1 (stereo not given) | 8.83% (inactive) |  |
| C=CCn1c(=O)n([C@@H]2O[C@H](CO)[C@@H](O)[C@H]2O)c2nc(N)[nH]c(=O)c21 | 33.9% (inactive) |  |
| N[C@@H](CSSC[C@H](N)C(=O)O)C(=O)O | 8.25% [at 0.597 µM] (inactive) |  |
| O=c1[nH]cnc2c1ncn2[C@@H]1O[C@H](CO)[C@@H](O)[C@H]1O | 23.3% (inactive) |  |
